Shown are actives, neighbours in structure and some others; about 3.6% of the full set was active somewhere.
GDH-TPI inh: inhibits GDH-TPI coupling enzymes, artifact for Mtb FBA screen; actives 1.2% (n = 360,000); inhibition, % at 4.8 µM; GDH-TPI coupled enzyme counterscreen, NADH absorbance; in the data active means inhibition above about 30%;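 further: 0% = DMSO wells and 100% = wells lacking the enzyme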
Mtb hypoxia rep: inhibitors of hypoxia-regulated fluorescent reporter in Mycobacterium tuberculosis | M. tuberculosis hypoxia-regulated fluorescent reporter, fluorescence | fluorescence inhibition, % (test concentration not listed) | actives 0.1% (n = 300,000); in the data active means fluorescence inhibition mostly above about 23%, no sharp cut-off; inactive means mostly below about 17%
DUSP3 inh: DUSP3 (human) phosphatase inhibition | P51452 | recombinant VHR phosphatase, pNPP absorbance | inhibition, % at 13.3 µM | actives 0.52% (n = 290,000) | AID 1654; in the data active means inhibition above about 50%
Mtb betalactam: beta-lactam sensitization of Mtb H37Rv | M. tuberculosis H37Rv growth with meropenem, percent inhibition | AID 434955 | inhibition, % at 25 µM | actives 0.27% (n = 330,000); call rule not given here;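 further: growth measured after seven days incubation then overnight dye step; 0% = bacteria only wells and 100% = bacteria with antibiotic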
Mtb FBA inh: Mtb fructose-bisphosphate aldolase inhibition; P9WQA3; purified M. tuberculosis FBA, fluorescence read-out; inhibition, % at 1 µM; actives 2.3% (n = 360,000); AID 588726; in the data active means inhibition above about 27%;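 further: 0% = vehicle and 100% = reference inhibitor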
Target sequence (P9WQA3 whole entry, looked up): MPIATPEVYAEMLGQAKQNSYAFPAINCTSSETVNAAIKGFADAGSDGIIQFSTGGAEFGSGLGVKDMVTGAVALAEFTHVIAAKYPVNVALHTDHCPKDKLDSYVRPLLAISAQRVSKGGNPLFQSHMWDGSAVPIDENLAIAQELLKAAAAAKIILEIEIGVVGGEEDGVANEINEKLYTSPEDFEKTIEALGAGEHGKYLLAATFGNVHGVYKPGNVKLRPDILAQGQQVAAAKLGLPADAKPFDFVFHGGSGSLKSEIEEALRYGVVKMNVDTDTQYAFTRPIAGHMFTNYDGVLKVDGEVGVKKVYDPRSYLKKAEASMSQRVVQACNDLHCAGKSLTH
An asterisk follows results filed as active; ? = inconclusive; nt = no result given; + = active, no number.

SMILES	GDH-TPI inh	Mtb hypoxia rep	DUSP3 inh	Mtb betalactam	Mtb FBA inh
Cc1cc(NCCCn2ccnc2)n2nc(-c3ccc(Cl)cc3)cc2n1	1	20	2	55	8
CC(C)c1ccc(NC2CCCN(C(=O)c3ccccc3-c3ncc[nH]3)C2)cc1 (configuration not stated)	-9	5	57*	-3	-5
COc1cccc(-c2cc(-c3cccnc3)nc(N)c2C#N)c1	12	1	21	-5	127*
Cc1ccc(OCC(=O)NN=Cc2ccc(-c3cccc(C(=O)O)c3)o2)c(C)c1	nt	8	nt	nt	nt
Cc1cc(OCC(=O)OC(C)C)c2c3c(c(=O)oc2c1)CCCC3	5	5	-1	18	13
C(=N\NC1=NCCCCC1)/c1c[nH]c2ccccc12	39*	nt	-3	-15	-4
Cc1ccnc(NC(c2ccccc2)c2ccc3cccnc3c2O)c1 (configuration not stated)	4	22	nt	nt	-2
O=C(Nc1ccno1)Nc1ccc(Cl)cc1Cl	-3	58*	12	6	-2
CC(C)C(C(=O)NC(C)(C)C)N1C(=O)c2ccccc2C1=O (configuration not stated)	3	16	8	-2	1
COc1cc(C=C(NC(=O)c2ccccc2)C(=O)Nc2cccc(O)c2)c([N+](=O)[O-])cc1OC	nt	3	nt	nt	nt
Cc1ccccc1C(=O)N/C(=C/c1ccc(-c2cccnc2Cl)o1)C(=O)NCCCN1CCN(C)CC1	39*	-6	7	-7	4
O=C(NNC(=S)NCc1ccco1)c1ccc(Cl)s1	31*	25	21	-9	-2
Cc1coc2c(C)c3oc(=O)c4c(c3cc12)CCCC4	-7	0	6	6	3
CC(C)(C)OC(=O)NCCCCCNC(=O)c1[nH]cnc1C(=O)NC(Cc1ccccc1)C(=O)OCc1ccccc1 (configuration not stated)	nt	12	nt	nt	nt
COc1ccc(C(=O)/C=C/c2ccc3c(c2)OCCO3)cc1	36*	-2	4	3	2
O=C(CCN1C(=O)S/C(=C\c2ccc(F)cc2)C1=O)Nc1ccc(O)cc1C(=O)O	43*	-11	-9	4	0
COc1cc(OC)c(-c2sc(Nc3ccccc3)n[n+]2-c2ccc(F)cc2)cc1OC	38*	0	17	-8	9
N=C1/C(=C/c2ccco2)C(=O)N=C2SC(CC(=O)N3CCCC3)=NN12	31*	3	-2	1	2
CC(CC(=O)Nc1ccc(C)c(Cl)c1)=NNC(=O)Cc1ccccc1	nt	8	nt	nt	nt
O=[N+]([O-])c1ccc(-c2ncc(-c3ccc(Br)cc3)o2)cc1	7	13	6	-8	0
Cc1ccccc1C=NN1CCN(c2ccccc2)CC1	nt	2	nt	nt	nt
O=C1Nc2ccccc2/C1=N\N=C\c1ccc(O)c(O)c1	36*	nt	34	-2	-8
Cc1nc(Nc2ccc(S(N)(=O)=O)cc2)sc1C(=O)Nc1ccccc1	35*	-3	-3	0	0
COc1cc(C=NNC(=O)c2cccc([N+](=O)[O-])c2)cc(OC)c1O	nt	-3	nt	nt	nt
CCN(CC)S(=O)(=O)c1ccc(N=Cc2c(C)c(C#N)c(=O)n(C)c2O)cc1	38*	3	1	7	3
COc1ccc(/C=N/NC2=NS(=O)(=O)c3ccccc32)cc1	44*	nt	3	1	0
COP(=O)(OC)C(C=O)=NNc1ccc([N+](=O)[O-])cc1	nt	13	nt	nt	nt
CCOc1ccc(/C=C/C(=O)N(CC)CC(=O)Nc2ccc3c(c2)OCCO3)cc1OC	7	9	nt	0	5
COc1ccc(C(=O)Nc2ccc(OCC(=O)N3CCOCC3)cc2)c(OC)c1OC	7	nt	57*	?	3
